Rows were chosen to be rich in hits. Some 2.7% of all compounds tested hit in one or more screens of this group.
KLK7 zymogen act: activators of human kallikrein-7 zymogen. P49862. purified proKLK7, EDANS-DABCYL substrate fluorescence; 100% is mature enzyme control, 0% vehicle. activation, % at 7 µM. actives 0.9% (n = 370,000). AID 652039;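 active = activation above the mean of all tested compounds plus 3 SD, computed per campaign excluding outliers beyond control limits, cut at about 13% in these data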
Neddylation inh: blocks human cullin neddylation; P61081+Q13564; TR-FRET cullin neddylation, biochemical; calls only at 25 µM; actives 0.58% (n = 360,000); in the data active = inhibition above about 36%
PfGluPho inh: PfG6PD (Plasmodium falciparum) enzyme inhibition; PfGluPho enzyme, NADPH resazurin-diaphorase fluorescence; inhibition, % at 20 µM; actives 0.78% (n = 350,000);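 active = inhibition reaching at least a set limit at 20 µM in the primary screen, cut at about 59% in these data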
FAS TE block: blocks the thioesterase domain of human fatty acid synthase | recombinant FAS-TE, OMFH fluorogenic substrate, fluorescence endpoint | P49327 | actives 0.67% (n = 360,000) | inhibition, % at 15 µM;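 active = compounds whose normalised, plate-corrected inhibition of enzyme fluorescence in the single-dose primary screen is 50% or more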
PfG6PD confirm: confirmation of Plasmodium falciparum G6PD inhibitors; shares compounds with PfGluPho inh; recombinant PfGluPho, NADPH-diaphorase-resazurin fluorescence; inhibition, % at 20 µM; actives 34% (n = 2,400); AID 504753;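 active = inhibition of at least 50% at 20 µM in any single replicate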
Diaphorase 10uM: counter-screen for P. falciparum G6PD inhibitors: diaphorase inhibitors, oxidizers | shares compounds with PfGluPho inh | actives 39% (n = 820) | AID 504862 | diaphorase-coupled resazurin reduction, fluorescence, NADPH 10 uM | inhibition, % at 20 µM;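 active = average inhibition reaching 50% or more with the compound at 20 µM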;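 also: resorufin red fluorescence formed as diaphorase reduces resazurin using NADPH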
Diaphorase 30uM: inhibits diaphorase or oxidizes, flagging false PfG6PD hits | AID 504863 | Diaphorase/resazurin coupled assay, resorufin fluorescence, 30 uM NADPH | actives 29% (n = 820) | inhibition, % at 20 µM | shares compounds with PfGluPho inh;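 active = inhibition averaging 50% or more, tested at 20 µM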
Numbers stand for hits; – = inactive; · = not tested or not shown; ! = not active in a repeat.

SMILES	KLK7 zymogen act	Neddylation inh	PfGluPho inh	FAS TE block	PfG6PD confirm	others
Oc1ccc(Br)cc1CNc1cccc2cccnc12	–	–	72.0	–	–
O=S1(=O)c2ccc(Br)cc2OC[C@@H](Cc2ccccc2)N1Cc1cn(CC2CCCCC2)nn1	–	·	·	·	·
CCN(CC)Cc1c(O)ccc2c1O/C(=C\C=C\c1ccccc1)C2=O	–	–	–	–	·
COc1ccc(N2CSC3=C(C#N)C(c4ccc(OC)c(OC)c4)CC(=O)N3C2)c(OC)c1 (stereo not given)	–	–	80	–	65	Diaphorase 10uM=–;Diaphorase 30uM=–
Clc1ccc(N=c2ssnc2Cl)nc1	–	–	87	–	52	Diaphorase 10uM=–;Diaphorase 30uM=–
Cc1cc2c(N)cccc2nn1	–	–	100	–	–
Cc1c(OCC(=O)OC(C)(C)C)ccc2c3c(c(=O)oc12)CCC3	–	–	–	–	·
COc1ccc2c(c1)c(C(=O)N/N=C/c1cccc(Br)c1)c(C)n2C	–	–	115	–	87	Diaphorase 10uM=88;Diaphorase 30uM=65
c1ccc(-c2nnc3n2N=C(c2ccc4ccccc4c2)CS3)cc1	–	·	·	·	·
COC(=O)CCC(=O)OC1(C)C(=O)C2=CN(Cc3ccccc3)C(c3ccc(OC)cc3)=CC2=C(Br)C1=O (stereo not given)	–	–	78.0	–	–
CCN(CC)c1ccc(N=C2C=CC(=O)C=C2NC(C)=O)cc1	–	–	121	–	99	Diaphorase 10uM=95;Diaphorase 30uM=98
CCN(Cc1ccccc1)C(=O)C1C2C=CC3(CN(Cc4ccccc4)C(=O)C13)O2 (stereo not given)	–	·	·	·	·
CCOC(=O)c1c(NC(=O)COC(=O)c2ccccn2)sc(C(=O)N(C)C)c1C	–	–	–	–	·
CCCCN(C)C(=O)c1ccc2c(c1)NC(=O)C(C)(C)O2	–	·	·	·	·
CC(COc1cccc(C(F)(F)F)c1)CN1CCC(C(O)(c2ccccc2)c2ccccc2)CC1 (stereo not given)	–	·	·	·	·
COC1=CC(=O)C(O)=C(CCCCCCC/C=C/CCCCCCCC2=C(O)C(=O)C=C(OC)C2=O)C1=O	·	–	–	–	·
COc1ccc(-n2c(SCC(=O)N(CC(C)C)CC(C)C)nnc2-c2ccncc2)cc1	–	·	·	·	·
[O-]/[N+](=C/c1cccnc1)c1ccc(Br)cc1	–	–	104.6	–	78.3	Diaphorase 10uM=68.2;Diaphorase 30uM=–
Cc1ccc(NC(=O)C2C(=O)N(CCO)C3(C)CC2c2ccccc2O3)cc1 (stereo not given)	–	–	65	–	–
COc1ccc(NC(=O)C2C(=O)N(CCO)C3(C)CC2c2ccccc2O3)cc1 (stereo not given)	–	–	69	–	–
COc1ccccc1/C=N/NC(=O)CCSc1ccccc1	–	–	63	–	72	Diaphorase 10uM=65;Diaphorase 30uM=67
CCOC(=O)c1c2c(n(-c3ccc(OC)cc3)c1C)C(=O)C(=O)c1ccccc1-2	·	–	71.9	–	–
CC(C)c1nc2sc3c(=O)n(N)cnc3c2c2c1COC(C)(C)C2	–	–	60	–	–
CN1C(=O)CSC1=Nc1ccc(Br)cc1	–	–	–	–	·
CC(C)Oc1cccc(-c2n[nH]c(=S)n2N=Cc2cccc([N+](=O)[O-])c2)c1	–	·	·	·	·
SMILES	KLK7 zymogen act	Neddylation inh	PfGluPho inh	FAS TE block	PfG6PD confirm	others
CCN1CCN(Cc2ccc(NC(=O)c3ccc(C)c(NC(=O)c4ccno4)c3)cc2C(F)(F)F)CC1	–	–	–	–	·
CCOC(=O)c1sc(=S)n(-c2cc(OC)ccc2OC)c1N	–	–	78	–	–
CC(C)(C)N(Cc1cn(Cc2ccccc2)nn1)S(=O)(=O)c1ccc(N2CCCC2)cc1Br	–	·	·	·	·
CC(=O)Oc1cc2c3c(c1)/C(=C1/SC(=S)NC1=O)C(=O)N3C(C)(C)C=C2C	–	–	79.8	–	–
CCC(COC)Oc1cc(NCc2ccccc2)c2ncn(C(C)C)c2c1 (stereo not given)	–	–	83	–	–
Cc1ccc(-c2nn(C)c(=O)c3ccccc23)cc1CNC(=O)/C=C/c1ccccc1	–	–	77	–	76	Diaphorase 10uM=59;Diaphorase 30uM=–
COC(=O)[C@H](C(C)C)N1CCc2nnn(Cc3ccccc3)c2-c2cc(F)ccc2S1(=O)=O	–	·	·	·	·
Cc1nc(Nc2ccncc2)c2oc3ccccc3c2n1	–	–	–	–	·
O=C(OC12CCCN(C1)/C(=C/c1ccc(Cl)cc1)C2)c1ccccc1 (stereo not given)	–	·	·	·	·
O=C1C=C(N(CCO)Cc2ccccc2)c2ccccc2C1=O	·	–	71	–	–
COCCSc1nnc(NC(=O)c2ccc3c(c2)OCO3)s1	–	–	71	–	–
COc1ccccc1NS(=O)(=O)c1cc(NC(=O)C(C)C)ccc1N1CCCCC1	–	–	61	–	–
c1ccc(Cn2ccc3ccc(-c4ccc5ccn(Cc6cccc(-c7cccs7)c6)c5c4)cc32)cc1	–	·	·	·	·
CC(CNc1ccccc1O)C(=O)O (stereo not given)	–	–	94	–	70	Diaphorase 10uM=–;Diaphorase 30uM=–
O=C1c2ccccc2C(=O)c2c1cccc2N(CCO)CCO	–	–	–	–	·
COC(=O)CCC(=O)OC1(C)C(=O)C2=CN(C3CC3)C(c3ccc(OC)cc3)=CC2=C(Br)C1=O (stereo not given)	–	–	72	–	52	Diaphorase 10uM=–;Diaphorase 30uM=–
CC(Nc1ccc(N2CCOCC2)cc1)C(=O)N1c2ccccc2CC1C (stereo not given)	–	–	69	–	–
Cc1nc(C(=O)NCCO)cc2c1[nH]c1ccccc12	–	–	–	–	·
CN(C)c1ccc(C=c2c3cc([N+](=O)[O-])ccc3n3c2cc(-c2ccccc2)[n+]3C)cc1	–	–	120.0	–	92.7	Diaphorase 10uM=–;Diaphorase 30uM=–
COc1cc(-c2cc(OC)c3c(C)oc(C)c3c(=O)c2)ccc1O	–	–	–	–	·
COCCCNC(=O)C[C@H]1C[C@@]2(C(=O)OC)C(=C[C@H](COCc3ccccc3)O[C@@H]2C)N(Cc2ccccc2)C1=O	–	·	·	·	·
N=c1n(CCN2CCOCC2)c2ccccc2n1CC(=O)c1cccc([N+](=O)[O-])c1	–	–	75	–	–
Nc1nc2ccccc2cc1C(=O)NCc1cccs1	–	·	·	·	·
COc1ccc(CCCC(=O)N/N=C/c2ccccc2OC)cc1	–	–	98	–	67	Diaphorase 10uM=70;Diaphorase 30uM=57
Cc1ccccc1/C=N/Nc1nc2ccccc2[nH]1	–	–	–	–	·
SMILES	KLK7 zymogen act	Neddylation inh	PfGluPho inh	FAS TE block	PfG6PD confirm	others
CC(C)n1cnc2c(NCc3ccccc3)cc(N[C@H](C)CO)cc21	·	–	67	–	–
O=S(=O)(CC1NCCc2ccccc21)NCc1ccccc1 (stereo not given)	–	·	·	·	·
O=C(CSc1nnc(COc2ccccc2)n1Cc1ccco1)Nc1ccc(OCc2ccccc2)cc1	–	·	·	·	·
CC(C)n1nnnc1C1(C)CCCCC(=O)N1Cc1cccc(C(F)(F)F)c1 (stereo not given)	–	·	·	·	·
COC(=O)c1cc(NC(=O)c2c(-c3c(Cl)cccc3Cl)noc2C)ccc1N1CCOCC1	–	–	–	–	·
O=[N+]([O-])c1cccc(SSc2cccc([N+](=O)[O-])c2)c1	–	–	115	–	52	Diaphorase 10uM=–;Diaphorase 30uM=–
Cc1ccc(/C=C/C(=O)NCCc2ccccc2)o1	–	–	75	–	–
COc1ccc(CN2C(=O)CCCC2(C)c2nnnn2-c2ccc3c(c2)OCCO3)cc1 (stereo not given)	–	·	·	·	·
Brc1ccc(C2C3=C(Nc4ncnn42)c2ccccc2OC3c2ccncc2)cc1 (stereo not given)	–	·	83	–	54	Diaphorase 10uM=52;Diaphorase 30uM=57
CCOC(=O)[C@@]12CCCC3=C1N(CCC3)C(=O)[C@H]2CC(=O)NCc1ccc(C)o1	–	·	·	·	·
CCN1CCCC1CNC(=O)c1ccc2c(c1)NC(=O)/C(=C\c1ccccc1Cl)S2 (stereo not given)	–	–	118	–	105	Diaphorase 10uM=–;Diaphorase 30uM=–
